Among the data in PubChem BioAssay (EPA / NIEHS) are AC50 and outcome values, retold here.

For test [1], the system named is rat Norepinephrine Transporter (NET), gene 83511. Description: NVS_TR_rNET: NovaScreen (NVS) Transporter Assay for rat Norepinephrine Transporter (NET) (AID 2283373). The procedure, abridged:
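Rat forebrain membranes; radioligand binding measured by filter-based scintillation counting 1 hour after dosing. Loss of specific binding versus DMSO baseline scored; primary screen in duplicate at 25 uM, actives followed up in concentration series.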

Test [2] addresses human Dopamine Transporter (DAT), SLC6A3 (gene 6531) (UniProt Q01959). Description: NVS_TR_hDAT: NovaScreen (NVS) Transporter Assay for human Dopamine Transporter (DAT) (AID 2283374).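 Further: activity means loss of bound radioligand signal relative to DMSO.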 The procedure, abridged: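 Test chemicals were first screened in duplicate at 25 uM, with actives retested as concentration series. Displacement of a specific radioligand from cell-free human dopamine transporter was measured after 1 h by filtration and scintillation counting.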

For test [3], the target named is Norway rat Vesicular Monoamine Transporter (VMAT2), neurotransmitter transporter, Slc18a2 (gene 25549) (UniProt Q01827). In words: NVS_TR_rVMAT2: NovaScreen (NVS) Transporter Assay for Norway rat Vesicular Monoamine Transporter (VMAT2), neurotransmitter transporter (AID 2283376).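 Further: actives lower the bound radioligand signal below the DMSO level.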 The method, boiled down:
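Tissue: rat forebrain extract. Format: competitive radioligand binding, cell-free. Timepoint: 1 h. Readout: filter radiodetection/scintillation. Screen: 25 uM in duplicate, then concentration series for actives. Baseline: DMSO.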

Test [4] has as its target human Norepinephrine Transporter (NET), SLC6A2 (gene 6530) (UniProt P23975). In words: NVS_TR_hNET: NovaScreen (NVS) Transporter Assay for human Norepinephrine Transporter (NET) (AID 2283377).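 Further: cell-free membrane protein extracted from CHO cells expressing human NET.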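 On AC50: displacement of radioligand from human NET seen as loss of scintillation signal.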 The procedure, abridged:
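Scintillation counts of filter-retained radioligand served as the readout, taken 1 h post-dosing in a cell-free CHO-derived system. Test chemicals ran first at 25 uM in duplicate; confirmed hits were retested across concentrations.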

In test [5] the target is Agonist Androgen Response Element (ARE), AR (gene 367) (UniProt P10275). In words: OT_AR_ARELUC_AG_1440: Odyssey Thera (OT) 24-hour CHO-K1 Luciferase Assay for Agonist Androgen Response Element (ARE) (AID 2283379). The method, boiled down: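 Agonist mode, 24 h exposure in CHO-K1 ARE-luciferase cells; values reflect luminescence induction over vehicle.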
Agonist Androgen Response Element (ARE), AR (gene 367), sequence (P10275 whole entry, looked up): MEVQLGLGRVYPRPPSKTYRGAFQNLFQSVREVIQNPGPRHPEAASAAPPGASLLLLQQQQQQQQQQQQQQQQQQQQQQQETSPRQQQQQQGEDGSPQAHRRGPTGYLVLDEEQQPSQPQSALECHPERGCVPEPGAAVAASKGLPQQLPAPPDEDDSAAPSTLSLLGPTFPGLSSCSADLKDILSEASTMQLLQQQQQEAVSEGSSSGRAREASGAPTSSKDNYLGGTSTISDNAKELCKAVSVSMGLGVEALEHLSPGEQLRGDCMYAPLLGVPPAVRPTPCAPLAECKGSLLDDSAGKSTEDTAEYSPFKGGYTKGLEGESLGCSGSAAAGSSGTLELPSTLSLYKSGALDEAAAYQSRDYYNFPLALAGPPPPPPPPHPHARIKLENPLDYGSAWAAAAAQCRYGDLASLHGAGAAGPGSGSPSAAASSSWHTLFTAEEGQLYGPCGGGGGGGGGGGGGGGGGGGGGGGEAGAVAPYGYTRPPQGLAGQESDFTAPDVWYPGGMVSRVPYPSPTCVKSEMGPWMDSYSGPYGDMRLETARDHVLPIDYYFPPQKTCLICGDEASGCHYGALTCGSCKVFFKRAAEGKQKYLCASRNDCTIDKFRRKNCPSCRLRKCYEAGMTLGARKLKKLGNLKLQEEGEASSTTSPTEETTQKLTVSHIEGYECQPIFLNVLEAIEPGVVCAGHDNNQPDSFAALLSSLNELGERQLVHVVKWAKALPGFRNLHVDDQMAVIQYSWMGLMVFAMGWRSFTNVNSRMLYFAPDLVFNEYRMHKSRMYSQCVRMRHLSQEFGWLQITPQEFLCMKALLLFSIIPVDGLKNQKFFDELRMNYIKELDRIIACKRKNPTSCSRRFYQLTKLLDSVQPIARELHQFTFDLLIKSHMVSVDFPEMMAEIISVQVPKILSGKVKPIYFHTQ
The target of test [6] is Retinoic acid receptor RXR-alpha (Homo sapiens) (UniProt P19793). Description: OT_NURR1_NURR1RXRa_1440: Odyssey Thera (OT) 24-hour HEK293T Protein Complementation Assay for Nurr1/retinoid X receptor (RXR) (AID 2283386). The procedure, abridged:
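HEK293T cells were dosed with compound and read 24 h later by fluorescence intensity in a protein-fragment complementation format, where Nurr1–RXRα interaction reconstitutes a split reporter. Activity was fitted as gain of signal relative to DMSO baseline.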

The target in test [7] is Peroxisome proliferator-activated receptor gamma (Homo sapiens) (UniProt P37231). In words: OT_PPARg_PPARgSRC1_0480: Odyssey Thera (OT) 8-hour Protein-Complementation Assay for Peroxisome Proliferator-activated Receptor Gamma / SRC-1 Co-activator (AID 2283387). The method, boiled down:
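Split-YFP (IFP1/IFP2) PPARg/SRC-1 reporter, HEK293T, 37 °C, 5% CO2; 8 h compound; formaldehyde fix + Draq5; high-content imaging, N/C ratio, ≥350 cells/image, positive direction vs DMSO.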

The target is the same in test [8]. In words: OT_PPARg_PPARgSRC1_1440: Odyssey Thera (OT) 24-hour Protein-Complementation Assay for Peroxisome Proliferator-activated Receptor Gamma/ SRC-1 Co-activator (AID 2283388). The method, boiled down:
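HEK293T cells transiently transfected with PPARg and SRC-1 fused via (Gly4Ser)2 linker to split Venus YFP fragments (IFP1/IFP2) were dosed 24 h; fixed, Draq5-stained, imaged at 488/635 nm; nuclear/cytoplasmic fluorescence ratio scored versus DMSO baseline, gain-of-signal.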

A short description of test [9]: CEETOX_H295R_OHPREG: CeeTox H295R High-throughput Steroidogenesis Assay for OH-Pregnenolone (OHPREG) (AID 2283434; active means hit-call score of the fitted dose curve at least 0.9, where 1 is the maximum; inactive means score below 0.9). The conditions noted are these: actives raise or lower the signal. The procedure, abridged: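 Hormone levels in spent medium were measured by tandem mass spectrometry following liquid-liquid extraction. Cells (H295R) had been forskolin-stimulated (10 uM, 48 h) before a 48 h chemical exposure at 0.1% DMSO, with activity fitted in both directions against DMSO.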

A short description of test [10]: CEETOX_H295R_OHPROG: CeeTox H295R High-throughput Steroidogenesis Assay for OH-Progesterone (OHPROG) (AID 2283435; active means hit-call score of the fitted dose curve at least 0.9, where 1 is the maximum; inactive means score below 0.9). The following applies: actives raise or lower the signal. The method, boiled down: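 H295R human adrenal cells were prestimulated 48 h with 10 uM forskolin, then exposed 48 h to test chemical (0.1% DMSO final). 17alpha-hydroxyprogesterone in medium was measured by HPLC-MS/MS after MTBE extraction; bidirectional fitting vs DMSO.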

Test [11] in a line: CEETOX_H295R_ANDR: CeeTox H295R High-throughput Steroidogenesis Assay for Androstenedione (ANDR) (AID 2283436; active means hit-call score of the fitted dose curve at least 0.9, where 1 is the maximum; inactive means score below 0.9). The conditions noted are these: actives raise or lower the signal. The method, boiled down:
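Read-out is androstenedione secreted into medium, measured by tandem mass spectrometry after liquid-liquid extraction. Cells were H295R, dosed for 48 h per modified OECD 456; activity fitted in both directions relative to DMSO.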

The target in test [12] is rat Serotonin Transporter (SERT), Slc6a4 (gene 25553) (UniProt P31652). In words: NVS_TR_rSERT: NovaScreen (NVS) Transporter Assay for rat Serotonin Transporter (SERT) (AID 2283375). The method, boiled down:
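Rat forebrain membranes were incubated with test chemical for 1 hour; radioligand binding to SERT was measured by filter-based scintillation counting. Primary screen ran in duplicate at 25 uM, with actives followed up in concentration series; DMSO served as negative control.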

The target in test [13] is Estrogen receptor beta (Homo sapiens) (UniProt Q92731). In words: OT_ER_ERbERb_1440: Odyssey Thera (OT) 24-hour HEK293T Protein-Complementation Assay for Estrogen Receptor-beta/-beta Homodimer (AID 2283380).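 Further: fluorescence gain from ER beta LBD homodimer complementation read by laser scanning cytometry; scored as signal increase over DMSO baseline for both agonists and antagonists.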 The procedure, abridged: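 Fluorescence increase, nuclear for agonists or whole-cell for antagonists, relative to DMSO vehicle, quantified by laser scanning cytometer after fixation and Draq5 staining. Readout from 24 h treatment of HEK293T cells carrying complementation-paired ER beta LBD (aa 310-547).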
Estrogen receptor beta (Homo sapiens), sequence (Q92731 whole entry, looked up, the tested form may be a part): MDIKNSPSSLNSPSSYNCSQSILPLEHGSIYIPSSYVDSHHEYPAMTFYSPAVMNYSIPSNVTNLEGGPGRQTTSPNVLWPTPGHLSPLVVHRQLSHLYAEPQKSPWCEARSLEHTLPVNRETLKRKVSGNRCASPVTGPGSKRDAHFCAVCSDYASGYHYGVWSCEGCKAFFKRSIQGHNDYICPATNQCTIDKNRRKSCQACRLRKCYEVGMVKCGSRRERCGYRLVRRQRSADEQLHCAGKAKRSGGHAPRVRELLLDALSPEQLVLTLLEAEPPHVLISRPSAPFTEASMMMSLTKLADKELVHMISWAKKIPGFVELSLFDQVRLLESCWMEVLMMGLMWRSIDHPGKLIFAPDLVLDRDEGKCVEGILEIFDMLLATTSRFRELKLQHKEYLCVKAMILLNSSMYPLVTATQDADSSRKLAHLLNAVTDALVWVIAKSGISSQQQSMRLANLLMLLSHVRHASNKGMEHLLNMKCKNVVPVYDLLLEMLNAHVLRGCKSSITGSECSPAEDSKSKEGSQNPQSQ

The target of test [14] is Estrogen receptor (Homo sapiens) (UniProt P03372). Description: OT_ERa_GFPERaERE_0480: Odyssey Thera (OT) 8-hour HeLa Transcription Induction Assay for Estrogen Receptor (AID 2283381; active means hit-call score of the fitted dose curve at least 0.9, where 1 is the maximum; inactive means score below 0.9). The method, boiled down:
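HeLa cells dosed with compound and imaged by fluorescence microscopy at 8 h; GFP induction from an ERE reporter quantified by high-content image analysis and fitted as gain of signal against DMSO baseline.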

Test [15] has the same target. In words: OT_ERa_GFPERaERE_0120: Odyssey Thera (OT) 2-hour HeLa Transcription Induction Assay for Estrogen Receptor (AID 2283382). The method, boiled down:
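HeLa cells were dosed with test chemical and read 2 hours later for GFP-ERα/ERE-linked fluorescent protein induction by fluorescence microscopy. Gain-of-signal was fitted relative to DMSO baseline, quantified by high content image analysis.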

Test [16] has as its target Bile acid receptor (Homo sapiens) (UniProt Q96RI1). Description: OT_FXR_FXRSRC1_0480: Odyssey Thera (OT) 8-hour HEK293T Protein-Complementation Assay for Farnesoid X receptor/SRC-1 Co-activator (AID 2283383). The procedure, abridged: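 HEK293T cells expressing FXR and SRC-1 fused to reporter fragments were dosed with compound for 8 h; fluorescence from the reconstituted reporter marked co-activator recruitment. Gain of signal was fitted against the DMSO baseline.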

Test [17] has as its target Retinoic acid receptor RXR-alpha (Homo sapiens) (UniProt P19793). Description: OT_NURR1_NURR1RXRa_0480: Odyssey Thera (OT) 8-hour HEK293T Protein Complementation Assay for Nurr1/retinoid X receptor (RXR) (AID 2283385). The method, boiled down:
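HEK293T cells expressing Nurr1 and RXRα fused to reporter fragments were dosed with compound for 8 hours. Complex formation was read as fluorescence intensity and analysed as gain of signal against DMSO as baseline.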

The target of test [18] is Bile acid receptor (Homo sapiens) (UniProt Q96RI1). Description: OT_FXR_FXRSRC1_1440: Odyssey Thera (OT) 24-hour HEK293T Protein-Complementation Assay for Farnesoid X receptor/SRC-1 Co-activator (AID 2283384). The method, boiled down: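 HEK293T cells were dosed with compound and read 24 h later by fluorescence intensity from protein-fragment complementation reporting FXR/SRC-1 co-activator interaction. Gain of signal was fitted relative to DMSO negative control as baseline.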
Bile acid receptor (Homo sapiens), sequence (Q96RI1 whole entry, looked up, the tested form may be a part): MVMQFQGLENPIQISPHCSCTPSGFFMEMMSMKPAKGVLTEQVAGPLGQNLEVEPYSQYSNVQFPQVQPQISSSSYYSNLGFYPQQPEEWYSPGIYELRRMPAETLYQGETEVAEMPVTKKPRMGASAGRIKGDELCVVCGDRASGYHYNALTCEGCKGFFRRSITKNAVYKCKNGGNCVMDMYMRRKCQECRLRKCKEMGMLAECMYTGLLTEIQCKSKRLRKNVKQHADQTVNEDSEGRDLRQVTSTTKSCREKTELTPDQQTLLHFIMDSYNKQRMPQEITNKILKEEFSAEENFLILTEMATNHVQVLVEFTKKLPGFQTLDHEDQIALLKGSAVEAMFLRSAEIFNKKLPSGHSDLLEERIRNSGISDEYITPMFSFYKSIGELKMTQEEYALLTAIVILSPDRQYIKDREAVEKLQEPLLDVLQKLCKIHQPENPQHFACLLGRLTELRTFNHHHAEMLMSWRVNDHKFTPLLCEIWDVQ

Test [19] in a line: CEETOX_H295R_11DCORT: CeeTox H295R High-throughput Steroidogenesis Assay for 11-Deoxycortisol (11DCORT) (AID 2283432; active means hit-call score of the fitted dose curve at least 0.9, where 1 is the maximum; inactive means score below 0.9;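 further: 11-deoxycortisol secreted into the medium measured by LC-MS/MS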). The conditions noted are these: actives raise or lower the signal. The procedure, abridged:
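Steroidogenesis in human H295R cells: 48 h chemical exposure after forskolin priming, 11-deoxycortisol measured by LC-MS/MS.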

Test [20] in a line: CEETOX_H295R_CORTIC: CeeTox H295R High-throughput Steroidogenesis Assay for Corticosterone (CORTIC) (AID 2283437; active means hit-call score of the fitted dose curve at least 0.9, where 1 is the maximum; inactive means score below 0.9;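 further: corticosterone secreted into medium quantified by mass spectrometry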). The following applies: actives raise or lower the signal. The method, boiled down:
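Corticosterone secreted into medium is measured by reverse-phase HPLC with tandem MS following liquid-liquid extraction. Cells are forskolin-stimulated (10 uM, 48 h) before 48 h test exposure; activity fitted in both directions against DMSO.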

Molecules are shown by their SMILES. Inconclusive results are not listed. Where a structure was tested more than once in an assay, its records may differ in their call. Active and inactive are the calls of the source. How the source made its calls, unless noted: active means hit-call score of the fitted dose curve at least 0.9, where 1 is the maximum; inconclusive means response in the unintended direction; inactive means score below 0.9.

Peroxisome proliferator-activated receptor gamma (Homo sapiens), sequence (P37231 whole entry, looked up): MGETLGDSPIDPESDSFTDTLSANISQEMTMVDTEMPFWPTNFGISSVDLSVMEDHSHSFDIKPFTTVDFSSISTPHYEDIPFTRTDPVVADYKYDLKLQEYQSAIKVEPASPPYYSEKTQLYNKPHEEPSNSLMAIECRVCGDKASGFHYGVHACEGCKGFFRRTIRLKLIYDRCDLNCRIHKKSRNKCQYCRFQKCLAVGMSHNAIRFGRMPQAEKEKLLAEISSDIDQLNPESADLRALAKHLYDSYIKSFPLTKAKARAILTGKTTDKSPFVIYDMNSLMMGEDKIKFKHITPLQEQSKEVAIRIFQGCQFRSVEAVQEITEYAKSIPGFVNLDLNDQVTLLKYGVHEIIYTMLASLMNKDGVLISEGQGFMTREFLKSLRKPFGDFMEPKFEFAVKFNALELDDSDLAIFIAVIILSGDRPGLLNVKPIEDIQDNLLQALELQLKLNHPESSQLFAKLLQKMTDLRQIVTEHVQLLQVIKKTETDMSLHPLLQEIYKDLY
Estrogen receptor (Homo sapiens), sequence (P03372 whole entry, looked up): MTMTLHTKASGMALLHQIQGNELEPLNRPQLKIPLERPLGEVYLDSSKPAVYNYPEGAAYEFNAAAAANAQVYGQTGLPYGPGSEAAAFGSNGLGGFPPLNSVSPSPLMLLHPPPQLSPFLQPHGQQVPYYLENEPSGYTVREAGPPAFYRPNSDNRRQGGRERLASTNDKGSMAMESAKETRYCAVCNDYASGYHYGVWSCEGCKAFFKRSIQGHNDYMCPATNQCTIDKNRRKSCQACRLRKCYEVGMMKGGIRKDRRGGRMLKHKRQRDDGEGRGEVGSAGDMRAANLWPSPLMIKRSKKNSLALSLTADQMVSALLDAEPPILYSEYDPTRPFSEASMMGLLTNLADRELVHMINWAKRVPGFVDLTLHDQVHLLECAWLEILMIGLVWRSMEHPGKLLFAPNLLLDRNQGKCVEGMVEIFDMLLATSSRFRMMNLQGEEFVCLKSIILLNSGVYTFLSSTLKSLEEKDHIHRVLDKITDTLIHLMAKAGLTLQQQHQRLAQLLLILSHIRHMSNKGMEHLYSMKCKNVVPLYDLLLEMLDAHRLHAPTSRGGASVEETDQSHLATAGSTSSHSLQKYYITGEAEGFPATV
human Norepinephrine Transporter (NET), SLC6A2 (gene 6530), sequence (P23975 whole entry, looked up): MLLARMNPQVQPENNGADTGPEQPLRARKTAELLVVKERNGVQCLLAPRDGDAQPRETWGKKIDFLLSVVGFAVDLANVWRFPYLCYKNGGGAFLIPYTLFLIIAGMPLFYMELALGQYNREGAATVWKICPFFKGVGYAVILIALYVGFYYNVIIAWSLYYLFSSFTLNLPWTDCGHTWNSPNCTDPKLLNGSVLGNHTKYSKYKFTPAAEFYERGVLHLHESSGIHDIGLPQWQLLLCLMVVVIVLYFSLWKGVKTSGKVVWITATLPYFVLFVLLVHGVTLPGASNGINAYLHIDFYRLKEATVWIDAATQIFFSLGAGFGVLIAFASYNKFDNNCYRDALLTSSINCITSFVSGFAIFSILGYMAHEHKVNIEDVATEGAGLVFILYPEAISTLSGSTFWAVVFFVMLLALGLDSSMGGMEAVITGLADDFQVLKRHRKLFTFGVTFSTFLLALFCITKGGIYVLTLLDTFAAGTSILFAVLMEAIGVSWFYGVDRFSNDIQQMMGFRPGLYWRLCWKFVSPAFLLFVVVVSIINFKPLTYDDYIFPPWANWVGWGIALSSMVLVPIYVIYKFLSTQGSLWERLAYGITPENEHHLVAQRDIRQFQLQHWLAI
human Dopamine Transporter (DAT), SLC6A3 (gene 6531), sequence (Q01959 whole entry, looked up): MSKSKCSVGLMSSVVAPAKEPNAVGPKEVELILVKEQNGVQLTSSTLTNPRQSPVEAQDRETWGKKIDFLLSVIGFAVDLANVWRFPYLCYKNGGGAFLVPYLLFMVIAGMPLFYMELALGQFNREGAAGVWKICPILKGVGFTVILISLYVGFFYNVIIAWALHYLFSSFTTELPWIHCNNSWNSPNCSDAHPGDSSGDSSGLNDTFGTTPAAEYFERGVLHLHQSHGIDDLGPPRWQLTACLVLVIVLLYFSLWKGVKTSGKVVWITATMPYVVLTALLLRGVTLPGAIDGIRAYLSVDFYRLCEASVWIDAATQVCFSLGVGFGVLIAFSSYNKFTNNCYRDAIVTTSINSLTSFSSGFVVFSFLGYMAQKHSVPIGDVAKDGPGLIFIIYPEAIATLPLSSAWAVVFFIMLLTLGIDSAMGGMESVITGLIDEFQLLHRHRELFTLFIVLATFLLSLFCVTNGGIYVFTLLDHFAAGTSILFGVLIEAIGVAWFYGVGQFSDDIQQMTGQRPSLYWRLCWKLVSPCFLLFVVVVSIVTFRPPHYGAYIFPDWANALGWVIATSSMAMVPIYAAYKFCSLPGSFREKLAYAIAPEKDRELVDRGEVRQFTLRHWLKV
Retinoic acid receptor RXR-alpha (Homo sapiens), sequence (P19793 whole entry, looked up, the tested form may be a part): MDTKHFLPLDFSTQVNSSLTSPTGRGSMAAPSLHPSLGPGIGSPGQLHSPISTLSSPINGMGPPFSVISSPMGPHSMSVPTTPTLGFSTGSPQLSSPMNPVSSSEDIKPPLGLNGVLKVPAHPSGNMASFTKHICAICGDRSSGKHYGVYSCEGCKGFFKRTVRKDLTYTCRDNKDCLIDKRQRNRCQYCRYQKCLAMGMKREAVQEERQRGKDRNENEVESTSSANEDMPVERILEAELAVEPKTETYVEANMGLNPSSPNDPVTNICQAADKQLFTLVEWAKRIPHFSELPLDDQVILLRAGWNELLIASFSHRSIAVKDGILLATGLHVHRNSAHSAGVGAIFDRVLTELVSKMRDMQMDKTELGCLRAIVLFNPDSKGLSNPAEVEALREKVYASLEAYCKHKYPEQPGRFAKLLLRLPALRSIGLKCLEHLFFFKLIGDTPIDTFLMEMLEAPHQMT

For `CCC(=O)Nc1ccc(Cl)c(Cl)c1`, the AC50 was 4.96 µM (active) in test [1]; 6.22 µM (active) in [2]; 23.3 µM (active) in test [3]; 4.14 µM (active) in test [4]; 3.97 µM (active) in [10]; 3.89 µM (active) in [11]. In addition, the call in test [5], in test [6], in test [7], in [8] and in test [9] was inactive.
Turning to `Nc1c(Cl)cc([N+](=O)[O-])cc1Cl`, the AC50 in [2] is 25 µM (active); in test [12], 3.3 µM (active). In addition, the call in test [5], in [13], in test [14], in [15], in test [16] and in test [17] was inactive. The compound was called inactive in test [6], in test [7] and in test [8].
As for `CCOP(=O)(NC(C)C)Oc1ccc(SC)c(C)c1` (configuration not stated), the result in [5], in [13], in [17], in test [6], in test [7] and in [8] was inactive. The call in [20] was inactive. Moreover, the AC50 is 50 µM (active) in test [16]; 8.5 µM (active) in test [18]; 24 µM (active) in test [19]; 13.9 µM (active) in [9]; 50 µM (active) in [11].
As to `CC(COc1ccc(Oc2ccccc2)cc1)Oc1ccccn1` (configuration not stated), the outcome in [2], in [13], in test [17], in test [6], in test [7] and in test [8] was inactive. Moreover, the compound was called inactive in test [9], in [10] and in [11]. Further, the figures for the AC50 in test [16], in test [18] and in [17] were 43 µM (active), 7.29 µM (active) and 63.2 µM (active), respectively.
On to `CC(C1CC1)C(O)(Cn1cncn1)c1ccc(Cl)cc1` (configuration not stated), for which the AC50 in test [2] is 0.175 µM (active); in test [13], 31.1 µM (active); in test [9], 4.38 µM (active); in test [10] it was 3.21 µM (active). Further, the compound was classed as inactive in [17], in test [7] and in test [8].
With `CC(Oc1cccc(Cl)c1)C(=O)O` (configuration not stated), the call in test [4], in [13], in [16], in [18], in test [17] and in [6] was inactive. The compound was called inactive in test [7] and in test [8].
With `CC[C@H](C)[C@H]1O[C@]2(C=C[C@@H]1C)C[C@@H]1C[C@@H](C/C=C(\C)[C@@H](O[C@H]3C[C@H](OC)[C@@H](O[C@H]4C[C@H](OC)[C@@H](NC)[C@H](C)O4)[C@H](C)O3)[C@@H](C)/C=C/C=C3\CO[C@@H]4[C@H](O)C(C)=C[C@@H](C(=O)O1)[C@]34O)O2`, the compound was called inactive in test [1], in [2], in [15], in test [6], in test [7] and in test [8]. Moreover, the half-maximal activity concentration (AC50) in test [3] was 4.68 µM (active); in test [4] it was 5.29 µM (active); in test [14], 17.9 µM (active).
For `CNC(=O)ON=C(SC)C(=O)N(C)C`, the outcome in [5], in test [13], in [14], in [15], in test [17] and in test [6] was inactive. Also, the result in [7], in test [8], in [9], in test [10] and in [11] was inactive.
Turning to `CCCOc1nn(C(=O)NS(=O)(=O)c2ccccc2C(=O)OC)c(=O)n1C`, the compound was called inactive in test [5], in test [17], in test [6], in [7] and in test [8].
Take `O=[N+]([O-])c1cc(C(F)(F)F)c(Cl)c([N+](=O)[O-])c1Nc1ncc(C(F)(F)F)cc1Cl`: the compound was classed as inactive in test [2], in [7] and in test [8]. Further, the AC50 in [14] was 17.9 µM (active); in test [15] it was 77.7 µM (active); in [6] it was 0.641 µM (active).
